Experimental data published in the antibiotic and cytotoxicity screens of Wong et al. (2023).
The whole screen tested about 39,000 compounds, of which about 1,500 (3.8%) were called active. This is one part of a sample in which actives are shown more often than they occur.

system: HSkMC (human skeletal muscle cells); experiment: cytotoxicity call (relative viability < 0.9); details: 10 µM

Row | Structure (SMILES) | cytotoxicity call
1 | C[C@@H]1CN([C@@H](C)CO)C(=O)c2cc(NC(=O)Nc3ccc(C(F)(F)F)cc3)ccc2O[C@@H](C)CCCCO[C@H]1CN(C)Cc1ccc(C(F)(F)F)cc1 | inactive
2 | Cn1c(=O)[nH]c2nnc(-c3ccccn3)nc2c1=O | inactive
3 | CC(C)(C)c1ccc(C(O)CCCN2CCC(C(O)(c3ccccc3)c3ccccc3)CC2)cc1 (stereo not given) | active
4 | C=CCC[C@@H](Cc1ccc(F)cc1)C(=O)O[C@@H](CNC(=O)[C@@H](CC=C)CC(=O)N(CCO)Cc1ccccc1)c1ccccc1 | active
5 | COc1ccc(NC(=O)Nc2ccc3c(c2)C(=O)N([C@H](C)CO)C[C@@H](C)[C@H](CN(C)S(=O)(=O)c2c(C)noc2C)OCCCC[C@@H](C)O3)cc1 | inactive
6 | O=c1cc(-c2ccccc2)[nH]c(=O)[nH]1 | inactive
7 | COc1ccc2cc(S(=O)(=O)N[C@H](CC(=O)N[C@H](Cc3ccc(CN4[C@H](C)CCC[C@@H]4C)cc3)C(=O)N(C)C(C)C)c3ccc4c(c3)OCO4)ccc2c1 | inactive
8 | C[C@@H]1CCCCO[C@@H](CN(C)Cc2ccncc2)[C@H](C)CN([C@H](C)CO)C(=O)c2cc(NC(=O)Cc3ccccc3)ccc2O1 | inactive
9 | COc1ccc(CN(C)C[C@@H]2OCCCC[C@H](C)Oc3ccc(NC(=O)C4CCCCC4)cc3C(=O)N([C@@H](C)CO)C[C@H]2C)cc1 | inactive
10 | C=CC[C@@H](CC(=O)N(CCO)Cc1ccccc1)C(=O)N[C@@H](COC(=O)[C@@H](CC=C)CC(=O)OC(C)(C)C)Cc1c[nH]c2ccccc12 | inactive
11 | COc1ccc(NC(=O)Nc2ccc3c(c2)C(=O)N([C@H](C)CO)C[C@@H](C)[C@@H](CN(C)Cc2ccc(C(F)(F)F)cc2)OCCCC[C@H](C)O3)cc1 | inactive
12 | COc1ccc(NC(=O)Nc2ccc3c(c2)[C@H]2C[C@H](CC(=O)N4CCN(C)CC4)O[C@@H](CO)[C@H]2O3)cc1 | inactive
13 | COc1cccc(NC(=O)C[C@@H]2CC[C@H]3[C@H](COc4ccc(NC(=O)C5CCOCC5)cc4C(=O)N3C)O2)c1 | inactive
14 | OC[C@H]1CC[C@@H]2O[C@H](CCc3ccc(C#Cc4ccccc4)cc3)[C@@H](n3cc(-c4ccccc4)nn3)C[C@@H]2O1 | inactive
15 | C[C@@H]1CN([C@H](C)CO)C(=O)c2cc(N(C)C)ccc2O[C@@H](C)CCCCO[C@H]1CN(C)C(=O)Nc1ccc(C(F)(F)F)cc1 | inactive
16 | NCc1ccc(S(N)(=O)=O)cc1 | inactive
17 | COCCOC(=O)N1C(=O)[C@@]2(c3cc(C#CC4=CCCCC4)ccc31)[C@H](c1ccc(OCCO)cc1)N1[C@H](c3ccccc3)[C@H](c3ccccc3)OC(=O)[C@H]1[C@@H]2C(=O)N1CCc2cc(OC)c(OC)cc2C1 | inactive
18 | C[C@H]1CN([C@@H](C)CO)C(=O)Cc2cc(NC(=O)Nc3ccc(C(F)(F)F)cc3)ccc2O[C@@H]1CN(C)Cc1ccc(Cl)c(Cl)c1 | inactive
19 | C=CCNC(=O)[C@@H]1[C@H]2C(=O)O[C@H](c3ccccc3)[C@H](c3ccccc3)N2[C@H](c2ccc(O)cc2)[C@@]12C(=O)N(C(=O)OCCOC)c1ccc(C#Cc3ccc(OC)cc3)cc12 | inactive
20 | C[C@@H]1CCCCO[C@H](CN(C)C(=O)Nc2ccc(F)cc2)[C@@H](C)CN([C@H](C)CO)C(=O)c2cc(NC(=O)CCC(F)(F)F)ccc2O1 | inactive
21 | C[C@H](CO)N1C[C@H](C)[C@@H](CN(C)Cc2ccc(C(=O)O)cc2)OCCCC[C@H](C)Oc2ccc(NC(=O)C3CCCCC3)cc2C1=O | inactive
22 | O=C(/C=C/c1cc2c(cc1Br)OCCO2)c1c(-c2ccccc2)c2cc(Cl)ccc2[nH]c1=O | active

Row | Structure (SMILES) | cytotoxicity call
23 | C[C@H]1CN([C@@H](C)CO)C(=O)Cc2cc(NS(=O)(=O)c3ccc(Cl)cc3)ccc2O[C@@H]1CN(C)Cc1ccc(Cl)c(Cl)c1 | inactive
24 | O=C(N1CCOCC1)[C@]1(CCS(=O)(=O)c2ccccc2)N=C(c2ccc(OCCCO)cc2)O[C@@H]1c1ccccc1 | inactive
25 | Cc1ccc(S(=O)(=O)Nc2ccc3c(c2)C(=O)N([C@H](C)CO)C[C@@H](C)[C@H](CN(C)Cc2ccc(C(F)(F)F)cc2)OCCCC[C@@H](C)O3)cc1 | inactive
26 | COc1ncc(-c2nc(N3CCOCC3)nc3c(CN4CCC(C(C)(C)O)CC4)cc(F)cc23)cc1NS(C)(=O)=O | inactive
27 | C[C@@H]1CN([C@H](C)CO)C(=O)Cc2cc(NC(=O)Nc3ccc(C(F)(F)F)cc3)ccc2O[C@H]1CN(C)Cc1ccc(C(=O)O)cc1 | inactive
28 | Cc1[nH]c(/C=C2\C(=O)Nc3ccc(S(=O)(=O)Cc4c(Cl)cccc4Cl)cc32)c(C)c1C(=O)N1CCC[C@@H]1CN1CCCC1 | active
29 | COc1ccc(S(=O)(=O)Nc2ccc3c(c2)C(=O)N([C@H](C)CO)C[C@@H](C)[C@H](CN(C)Cc2ccc(C(F)(F)F)cc2)OCCCC[C@H](C)O3)cc1 | inactive
30 | CCN1C(=O)[C@H]2[C@@H](O)CS[C@H]2C1=O | inactive
31 | C[C@H]1CN([C@@H](C)CO)C(=O)Cc2cc(NS(=O)(=O)c3ccc(Cl)cc3)ccc2O[C@@H]1CN(C)Cc1ccc(-c2ccccc2)cc1 | inactive
32 | CC(=O)OCC(=O)C1(O)CCC2C3CCC4=CC(=O)C=CC4(C)C3(F)C(O)CC21C (stereo not given) | inactive
33 | O=C(O)c1ccc(O)c(O)c1 | inactive
34 | C[C@H]1CCCCO[C@H](CN(C)Cc2ccccc2)[C@@H](C)CN([C@@H](C)CO)C(=O)c2cc(NC(=O)Nc3ccc(F)cc3)ccc2O1 | inactive
35 | Cc1noc(C)c1S(=O)(=O)Nc1ccc2c(c1)CC(=O)N([C@H](C)CO)C[C@H](C)[C@@H](CN(C)S(=O)(=O)c1cn(C)cn1)O2 | inactive
36 | O=C1CN(S(=O)(=O)Cc2ccccc2)C[C@@H]2[C@@H](c3ccc(C#Cc4ccc(F)cc4)cc3)[C@@H](CO)N12 | active
37 | C[C@@H]1CN([C@@H](C)CO)C(=O)c2cc(NC(=O)CCCN(C)C)ccc2O[C@H]1CN(C)S(=O)(=O)c1ccc(Cl)cc1 | inactive
38 | C[C@H]1CN([C@@H](C)CO)C(=O)c2cc(NC(=O)Cc3cn(C)c4ccccc34)ccc2O[C@H]1CN(C)Cc1ccc(-c2ccccc2)cc1 | inactive
39 | C[C@H]1CN([C@@H](C)CO)C(=O)Cc2cc(NC(=O)Nc3cccc4ccccc34)ccc2O[C@H]1CN(C)C(=O)Nc1ccccc1 | inactive
40 | COc1ccc(CN(C)C[C@H]2Oc3c(NC(=O)C4CCOCC4)cccc3C(=O)N([C@H](C)CO)C[C@@H]2C)cc1 | inactive
41 | C=CCNC(=O)[C@H]1CCCN(S(C)(=O)=O)C1 | inactive
42 | COc1cccc2c1C(=O)c1c(O)c3c(c(O)c1C2=O)C[C@](O)(C(C)=O)C[C@H]3O[C@H]1C[C@@H](N)[C@@H](O)[C@@H](C)O1 | active
43 | C[C@@H]1CCCCO[C@H](CN(C)C(=O)Nc2ccc(F)cc2)[C@@H](C)CN([C@H](C)CO)C(=O)c2cc(NC(=O)Nc3ccc4c(c3)OCO4)ccc2O1 | inactive
44 | COc1ccc2c3c(n(c2c1)C)[C@H](CO)N(C[C@]13CCN(CC1)C(=O)c1cnccn1)C(=O)c1cnccn1 | inactive

Row | Structure (SMILES) | cytotoxicity call
45 | C[C@@H]1CCCCO[C@H](CN(C)C(=O)NC2CCCCC2)[C@H](C)CN([C@H](C)CO)C(=O)c2cc(NC(=O)Nc3ccc(C(F)(F)F)cc3)ccc2O1 | active
46 | CCC(=O)Nc1nc2[nH]c(COC)cc(=O)n2n1 | inactive
47 | C[C@@H]1CN([C@H](C)CO)C(=O)c2cc(NS(=O)(=O)c3ccccc3)ccc2O[C@@H](C)CCCCO[C@@H]1CN(C)Cc1ccc(Cl)c(Cl)c1 | active
48 | C[C@@H]1CN([C@@H](C)CO)C(=O)Cc2cc(NS(C)(=O)=O)ccc2O[C@@H]1CN(C)C(=O)Nc1ccc2c(c1)OCO2 | inactive
49 | C[C@@H]1CN([C@H](C)CO)C(=O)Cc2cc(NC(=O)CCCCCC(=O)Nc3ccccc3N)ccc2O[C@@H]1CN(C)Cc1ccc(Cl)c(Cl)c1 | inactive
50 | COc1ccc(C#Cc2cccc(-c3nc(C(=O)N4CCN(Cc5ccccc5)CC4)cc4c3[C@@H](CCO)N(S(=O)C(C)(C)C)C4)c2)cc1OC (stereo not given in full) | inactive
51 | O=C1O[C@H](c2ccccc2)[C@H](c2ccccc2)N2[C@H]1[C@@H](C(=O)N1CCCCCCC1)[C@]1(C(=O)Nc3ccccc31)[C@H]2c1ccc(O)cc1 | active
52 | C[C@@H]1CN([C@@H](C)CO)C(=O)Cc2cc(NC(=O)CCCCCC(=O)Nc3ccccc3N)ccc2O[C@@H]1CN(C)CC1CCCCC1 | inactive
53 | C[C@@H]1CN([C@H](C)CO)C(=O)c2cc(NC(=O)Nc3ccccc3)ccc2O[C@@H]1CN(C)Cc1ccc(Cl)c(Cl)c1 | inactive
54 | COCC#Cc1cnc2c(c1)C(=O)N([C@H](C)CO)C[C@H](C)[C@H](CN(C)C(=O)Nc1ccc(OC)cc1)O2 | inactive
55 | C[C@H]1CN([C@@H](C)CO)C(=O)Cc2cc(NC(=O)Nc3ccc(C(F)(F)F)cc3)ccc2O[C@H]1CN(C)C(=O)Nc1ccc(F)cc1 | inactive
56 | Cc1nn(C)c(Cl)c1S(=O)(=O)NC(=O)[C@@]1(C)CCN1C(=O)c1ccccc1CCc1ccccc1 | inactive
57 | C[C@@H]1CN([C@@H](C)CO)C(=O)Cc2cc(NC(=O)Nc3ccc(C(F)(F)F)cc3)ccc2O[C@@H]1CN(C)C(=O)Nc1ccc(C(F)(F)F)cc1 | active
58 | COc1ccc(NC(=O)Nc2ccc3c(c2)CC(=O)N([C@H](C)CO)C[C@@H](C)[C@H](CN(C)Cc2ccc(Cl)c(Cl)c2)O3)cc1 | inactive
59 | CN1C(=O)c2cc(NC(=O)c3cccs3)ccc2OC[C@H]2O[C@@H](CC(=O)NCC(F)(F)F)CC[C@H]21 | inactive
60 | Cc1noc(C)c1S(=O)(=O)Nc1ccc2c(c1)CC(=O)N([C@H](C)CO)C[C@@H](C)[C@H](CN(C)S(=O)(=O)c1cccs1)O2 | inactive
61 | C[C@@H]1CN([C@H](C)CO)C(=O)c2cc(NC(=O)Nc3ccc(C(F)(F)F)cc3)ccc2O[C@@H](C)CCCCO[C@@H]1CN(C)Cc1ccc2c(c1)OCO2 | active
62 | COc1cccc(NC(=O)C[C@H]2CC[C@H]3[C@H](COc4ccc(NC(=O)C5CCOCC5)cc4C(=O)N3C)O2)c1 | inactive
63 | C[C@H]1CN([C@@H](C)CO)C(=O)c2cc(NC(=O)Cc3cn(C)c4ccccc34)ccc2O[C@H]1CN(C)Cc1ccc(C(=O)Nc2ccccc2N)cc1 | inactive
64 | C[C@H](CO)N1C[C@H](C)[C@@H](CN(C)S(=O)(=O)c2ccc(Oc3ccccc3)nc2)OCc2cn(nn2)CCCC1=O | inactive
65 | COc1ccc(NC(=O)Nc2ccc3c(c2)C(=O)N([C@H](C)CO)C[C@H](C)[C@@H](CN(C)C(=O)NC2CCCCC2)OCCCC[C@@H](C)O3)cc1 | inactive
